Data reported in PubChem BioAssay (NCATS).
A number with no mark means an inactive call. Active and inactive are the calls of the source. Calls follow the shape of the dose curve; as a rule, active = well fitted activation curve with a large enough effect; inconclusive = small, poorly fitted or top-dose-only effect; inactive = no such curve, though single readings can be large or run the other way.

Molecular target: Cytochrome P450 3A4 (Homo sapiens) (UniProt P08684)
Assay: qHTS Assay for Activators of Cytochrome P450 3A4 (AID 885); also: nearly all actives have a fitted effect of over 65% in size
Settings: recombinant CYP3A4, Luciferin-PPXE luminescence, 60 min; series mostly up to 57.1 µM; activity change, positive = activation: at the top concentration
Protocol: NIH Molecular Libraries Screening Centers Network [MLSCN]
NIH Chemical Genomics Center [NCGC]
The P450 gene superfamily is involved in the metabolism and clearance of xenobiotics. This assay used human CYP3A4 to measure the dealkylation of luciferin-6' phenylpiperazinylyl (Luciferin-PPXE; […]) to luciferin. The luciferin is then measured by luminescence after the addition of a luciferase detection reagent. Luciferin-PPXE concentration in the assay was equal to its KM for CYP3A4. Inhibitors and some substrates limit the production of luciferin, and decrease measured luminescence; activators increase the production of luciferin and luminescence.
NCGC Assay Protocol Summary:
Two uL of enzyme and substrate mix (final concentrations: 20nM CYP3A4, 25uM Luciferin-PPXE, 200mM KPO4) were dispensed into a white, solid bottom 1536-well microtiter plate. 23nL of compound was transferred by a pin tool. The plate was incubated at RT for 10 min. Two uL of an NADPH regeneration solution (Promega supplied reagent) was dispensed and the reaction was allowed to continue for 60 min at RT. Then the reaction was stopped by reconstituted luciferin detection buffer. After another 20 min of incubation the plate was read on the ViewLux (Perkin Elmer) at 60 sec exposure and 2x2 binning. This protocol was carried out with Promega-Glo reagents and further information can be found at http://www.promega.com/tbs/tb325/tb325.pdf. Data were normalized to the to AC100 inhibition (57 uM ketoconazole).
Keywords: P450, CYP2D6, Luciferase, MLSMR, MLSCN, NIH Roadmap, qHTS, NCGC
Potency is read from the fitted curve at half-maximal effect.

Cytochrome P450 3A4 (Homo sapiens), sequence (P08684 whole entry, looked up): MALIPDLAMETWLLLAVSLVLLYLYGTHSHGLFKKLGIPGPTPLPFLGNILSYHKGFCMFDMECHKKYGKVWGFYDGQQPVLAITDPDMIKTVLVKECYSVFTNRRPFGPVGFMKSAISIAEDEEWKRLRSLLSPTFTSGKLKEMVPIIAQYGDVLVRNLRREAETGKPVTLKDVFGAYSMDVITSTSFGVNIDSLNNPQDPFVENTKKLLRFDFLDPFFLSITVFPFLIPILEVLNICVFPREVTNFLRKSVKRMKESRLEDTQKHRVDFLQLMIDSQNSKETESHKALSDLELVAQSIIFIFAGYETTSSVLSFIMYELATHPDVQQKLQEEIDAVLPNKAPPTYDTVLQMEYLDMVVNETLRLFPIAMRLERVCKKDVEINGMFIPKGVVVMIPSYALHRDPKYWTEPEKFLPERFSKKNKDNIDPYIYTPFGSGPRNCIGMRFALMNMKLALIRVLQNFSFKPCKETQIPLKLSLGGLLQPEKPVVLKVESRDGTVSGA

Compound | activity change, positive = activation [%] | Potency
Fc1ccc(C(OCCN2CCN(C/C=C\c3ccccc3)CC2)c2ccc(F)cc2)cc1 | -58.1 | 
CC(C)C[C@H]1C(=O)N2CCCC2[C@]2(O)O[C@](NC(=O)[C@@H]3C=C4c5cccc6[nH]cc(c56)CC4N(C)C3)(C(C)C)C(=O)N12 (stereo not given in full) | -85.9 | 
c1ccc([C@H]2CNCc3ccccc32)cc1 | -51.7 | 
Oc1ccc2c3c1O[C@H]1c4oc5ccccc5c4C[C@]4(O)[C@H](C2)N(CC2CC2)CC[C@@]314 |  | inactive
COC(=O)CN1CN(c2ccccc2)C2(CCN(Cc3ccc4ccccc4c3)CC2)C1=O | -77.4 | 
C[N+](C)(C)CCO | -64.8 | 
C=C1[C@@H](O)C2C=CC[C@H](C)C(=O)[C@@](C)(O)C=C[C@@H](OC(C)=O)[C@@]23C(=O)N[C@H](Cc2ccccc2)[C@@H]3[C@@H]1C (stereo not given in full) | -33.7 | 
COC1=CC(=O)OC(CCc2ccc3c(c2)OCO3)C1 (stereo not given) | -60.4 | 
C[C@@H](Cc1ccc(OCC(=O)O)cc1)NC[C@H](O)c1cccc(Cl)c1 | -65.4 | 
O=c1cc(-c2ccc(O)c(O)c2)oc2cc(O)cc(O)c12 | -79.3 | 
CN1CC(CO)=C[C@H]2c3cccc4[nH]cc(c34)C[C@H]21 | -40.2 | 
C=CC1CN2CCC1CC2C(O)c1ccnc2ccccc12 (stereo not given) | -63.1 | 
O=C1/C(=C\c2ccccc2)C[C@@]2(O)[C@H]3Cc4ccc(O)c5c4[C@@]2(CCN3CC2CC2)[C@@H]1O5 | -57.9 | 
Clc1ccc(COC(Cn2ccnc2)c2ccc(Cl)cc2Cl)c(Cl)c1 (stereo not given) | -90.1 | 
C[C@H](N)Cc1c[nH]c2ccc(OCc3cccs3)cc12 |  | inactive
Cc1cc(O)c2c(c1)C(=O)c1cc(O)cc(O)c1C2=O | -101 | 
C/C(O)=C(/C#N)C(=O)Nc1cc(Br)ccc1Br | -41.6 | 
Brc1c(Br)c(Br)c2n[nH]nc2c1Br | -85.7 | 
c1ccc(C[C@@H](c2ccccc2)N2CCCCC2)cc1 | -35.9 | 
O=C(O)c1ccccc1-c1c2cc(Br)c(=O)cc-2oc2[c]([Hg])c(O)c(Br)cc12 | -101 | 

Compound | activity change, positive = activation [%] | Potency
CCCCCCCCCOc1ccc2[nH]cc(CCN)c2c1 | -36.8 | 
OC1(c2ccc(Cl)cc2)CCN(Cc2c[nH]c3ccccc23)CC1 |  | 2.51 µM (active)
Cc1c(C(=O)c2ccc3ccccc3c2)c2cccc3c2n1[C@H](CN1CCOCC1)CO3 | -74.7 | 
COC(=O)c1cc2c(cn1)[nH]c1ccccc12 |  | 15.8 µM (active)
c1ccc(CCCCN2CCC(c3ccccc3)CC2)cc1 |  | 31.6 µM (active)
C[C@]12N[C@@H](Cc3ccccc31)c1ccccc12 |  | inactive
COC(=O)C[C@](O)(CCCC(C)(C)O)C(=O)O[C@@H]1C(OC)=C[C@]23CCCN2CCc2cc4c(cc2[C@H]13)OCO4 | -88.7 | 
C=CCN1C[C@H](C)N([C@H](c2ccc(C(=O)N(CC)CC)cc2)c2cccc(O)c2)C[C@H]1C | -66 | 
CC[C@@]1(O)C(=O)OCc2c1cc1n(c2=O)Cc2cc3cc(O)ccc3nc2-1 | -65.5 | 
COc1c2ccoc2cc2oc(=O)ccc12 | -83.4 | 
CC1(C)CCC2=C(O1)c1ccccc1C(=O)C2=O | -102 | 
N#CC(C#N)=NNc1ccc(OC(F)(F)F)cc1 | -96.1 | 
CCCOc1ccc2[nH]cc(C3=CCNCC3)c2n1 | -76.3 | 
COC(=O)N1CCN(C(=O)Cc2ccc(Cl)c(Cl)c2)[C@H](CN2CCCC2)C1 | -63.2 | 
C=CCOC(=O)c1ccccc1C(=O)OCC=C | -91 | 
CC1CCCC(=O)CCC/C=C/c2cc(O)cc(O)c2C(=O)O1 (stereo not given) | -94.9 | 
CN(C)c1ccc(/C=C2\CCCN=C2c2cccnc2)cc1 | -54.8 | 
CC1OC(=O)C(C(C)C)NC(=O)C(C(C)C)OC(=O)C(C(C)C)NC(=O)C(C)OC(=O)C(C(C)C)NC(=O)C(C(C)C)OC(=O)C(C(C)C)NC(=O)C(C)OC(=O)C(C(C)C)NC(=O)C(C(C)C)OC(=O)C(C(C)C)NC1=O (stereo not given) | -34.6 | 
C[C@@H](N)Cn1ccc2cc(F)c(Cl)cc21 | -34.6 | 
c1ccc(Nc2cccc3ccccc23)cc1 | -71.2 | 
